Sampled rows, rich in hits. Any-hit rate of the full collection: about 11%.
HEK293 tox: Cytotoxic Profiling in HEK 293 Cell Line of Diverse Libraries Using Quantitative High-Throughput Screening; 94,000 tested, 6.6% active; HEK 293 viability, ATP luminescence (CellTiter-Glo), 48-72 h; Potency, µM (highest dose often 115 µM), most hits filed as inhibitors; also: nearly all actives have a fitted effect of over 60% in size
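Read-out: CellTiter-Glo ATP luminescence. Cells: HEK 293, 250 cells/well. Exposure: 48 or 72 hr, 37 degree Celsius.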
FLuc inh: Firefly luciferase inhibition profiling of diverse chemical library using quantitative high-throughput screening | Luciferin 4-monooxygenase (Photinus pyralis), P08659 | purified P. pyralis luciferase, luminescence, biochemical | Potency, µM (highest dose often 115 µM), actives largely listed as inhibitors | 76,000 tested, 2.5% active | AID 1347043, 2019; also: nearly all actives have a fitted effect of over 65% in size
Target sequence (P08659 whole entry, looked up): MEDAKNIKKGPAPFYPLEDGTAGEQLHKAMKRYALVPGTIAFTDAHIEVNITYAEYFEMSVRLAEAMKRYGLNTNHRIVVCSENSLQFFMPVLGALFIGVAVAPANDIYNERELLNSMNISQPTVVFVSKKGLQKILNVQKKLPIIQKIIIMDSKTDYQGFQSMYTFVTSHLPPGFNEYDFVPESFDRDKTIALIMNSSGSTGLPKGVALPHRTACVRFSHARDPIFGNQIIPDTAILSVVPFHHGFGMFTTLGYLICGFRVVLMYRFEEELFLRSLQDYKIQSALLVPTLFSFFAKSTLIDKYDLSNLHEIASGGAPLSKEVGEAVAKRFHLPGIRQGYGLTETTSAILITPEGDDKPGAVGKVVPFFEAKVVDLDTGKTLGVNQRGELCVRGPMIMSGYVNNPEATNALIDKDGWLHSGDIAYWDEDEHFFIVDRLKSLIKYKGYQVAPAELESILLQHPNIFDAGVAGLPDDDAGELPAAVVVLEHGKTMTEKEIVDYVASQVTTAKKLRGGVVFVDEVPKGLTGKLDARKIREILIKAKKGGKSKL
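Purified P. pyralis luciferase (10nM final) in 50mM Tris acetate pH 7.5, 10mM Mg acetate, 0.01% Tween-20, 0.05% BSA with 10uM D-luciferin and 10uM ATP. Compounds titrated qHTS. Luminescence imaged on CCD.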
hNpr1 antagonist: Natriuretic polypeptide receptor (hNpr1) antagonism - Primary qHTS | Atrial natriuretic peptide receptor 1 (Homo sapiens), P16066 | HEK293 hNpr1 GloSensor cGMP, ANP-stimulated luminescence | Potency, µM (doses to about 46.3 µM), hits mostly inhibitors | 76,000 tested, 1.6% active | AID 1347048, 2019; calls by dose curve; also: nearly all actives have a fitted effect of over 60% in size
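HEK293 cells stably expressing human Npr1 and cGMP GloSensor pGS-40F, loaded 2 h with 2% GloSensor reagent, given compound 30 min at room temperature. Luminescence read before and 20 min after 0.1 nM hNppA.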
NIH3T3 tox: Cytotoxic Profiling in NIH 3T3 Cell Line of Diverse Libraries Using Quantitative High-Throughput Screening; NIH 3T3 viability, CellTiter-Glo ATP luminescence, 48-72 h; Potency, µM (highest dose often 96.7 µM), most hits filed as inhibitors; 94,000 tested, 4.3% active; AID 1345082, 2018; also: nearly all actives have a fitted effect of over 55% in size
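ATP-dependent luminescence (CellTiter-Glo) served as the viability signal for NIH 3T3 cells treated with compound for 48 or 72 hr at 37 °C.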
Npr1 antag conf: Natriuretic polypeptide receptor (hNpr1) antagonism - Confirmation; shares compounds with hNpr1 antagonist; HEK293 hNpr1 cGMP GloSensor luminescence, ANP-stimulated; Potency, µM (titrated, usually from 57.6 µM), usual class: inhibitors; 1,400 tested, 76% active; AID 1347044, 2019; calls by dose curve; also: nearly all actives have a fitted effect of over 70% in size
NPR2 antag: Natriuretic polypeptide receptor (hNpr2) antagonism - Subtype selectivity assay; shares compounds with hNpr1 antagonist; HEK293 hNpr2 GloSensor cGMP luminescence, CNP-stimulated; Potency, µM (doses to about 57.6 µM), usual class: inhibitors; 1,400 tested, 67% active; AID 1347046, 2019; calls by dose curve; also: nearly all actives have a fitted effect of over 70% in size
FLuc inh counter: Natriuretic polypeptide receptor (hNpr1) antagonism - Confirmation firefly luciferase (FLuc) inhibition counterscreen | shares compounds with hNpr1 antagonist | purified FLuc enzyme, luminescence, Km substrate | Potency, µM (series often up to 57.6 µM), actives largely listed as inhibitors | 1,400 tested, 0.7% active | AID 1347047, 2019
GloSensor cGMP: Natriuretic polypeptide receptor (hNpr1) antagonism - Counterscreen GloSensor control cell line. shares compounds with hNpr1 antagonist. HEK293 GloSensor cGMP, SNP-stimulated, luminescence. Potency, µM (doses to about 57.6 µM), hits mostly inhibitors. 1,400 tested, 69% active; calls by dose curve; also: nearly all actives have a fitted effect of over 70% in size
Of the large screens only hits and unclear results are named; the others gave an inactive call (follow-up assays come after a bar, where shown). Unless noted, calls follow the shape of the dose curve; as a rule, active = well fitted curve in the direction sought with a large enough effect; inconclusive = small, poorly fitted or top-dose-only effect, or another doubt; inactive = no such curve, though single readings can be large; an effect the other way counts as inactive or inconclusive.

O=C(c1cc(F)cc(F)c1)N1CCC(Cc2nc(-c3ccccc3)no2)CC1	HEK293 tox inconclusive, hNpr1 antagonist 7.1µM, NIH3T3 tox inconclusive | Npr1 antag conf 6.1µM | NPR2 antag 6.1µM | FLuc inh counter inactive | GloSensor cGMP 5.4µM
COc1ccc(NC(=O)c2cc3n(n2)CC(c2ccc(Cl)cc2)OC3)cc1Cl (stereo not given)	HEK293 tox inconclusive, hNpr1 antagonist inconclusive, NIH3T3 tox inconclusive
Cc1nn(C)c2nc(N3CCC(C#N)(c4ccccc4)CC3)sc12	HEK293 tox 28µM, hNpr1 antagonist 16µM, NIH3T3 tox inconclusive | Npr1 antag conf 22µM | NPR2 antag 24µM | FLuc inh counter inactive | GloSensor cGMP 22µM
CN(C)C(=O)c1nc2cccnc2n(CCc2ccccc2)c1=O	none (no result: FLuc inh, hNpr1 antagonist)
CCOc1ccc(C(=O)N2CCN(c3cc(-c4ccc(Cl)cc4)[nH]n3)CC2)cc1OCC	HEK293 tox 20µM, hNpr1 antagonist 2.2µM, NIH3T3 tox 22µM | Npr1 antag conf 7.7µM | NPR2 antag 14µM | FLuc inh counter inactive | GloSensor cGMP 9.7µM
Cc1ccc([S+](=O)([O-])N2CCCC(c3nn(-c4ccccn4)c(=O)[nH]3)C2)cc1 (stereo not given)	NIH3T3 tox inconclusive (no result: FLuc inh, hNpr1 antagonist)
CCOc1ccc2c(n1)CCN(C(=O)Cc1cccc(OC)c1)C2	none
Cc1ncccc1C(=O)N1CCCCCC1c1nnc(-c2ccccc2)o1 (stereo not given)	none (no result: FLuc inh, hNpr1 antagonist)
Cn1nc(C2CCCN2)c2c(C(=O)NC3CC3)cc(C3CC3)nc21 (stereo not given)	none (no result: FLuc inh, hNpr1 antagonist)
Cc1cc(=O)n(CC(=O)Nc2cccc(C(F)(F)F)c2)c(N2CCN(c3ccccc3)CC2)n1	HEK293 tox inconclusive, NIH3T3 tox inconclusive
CCOc1cc2c(cn1)NCCN(Cc1ccccc1OC)C2	HEK293 tox inconclusive, NIH3T3 tox inconclusive
O=C(Nc1cccc(-c2nnc3n2CCCC3)c1)c1ccc(Cl)cc1	HEK293 tox inconclusive, FLuc inh inconclusive, NIH3T3 tox inconclusive
CCNC(=O)CC1=CSC2=NC(C)=C(C(=O)Nc3ccccc3)C(c3ccc(F)cc3)N12 (stereo not given)	HEK293 tox inconclusive, hNpr1 antagonist inconclusive | Npr1 antag conf inconclusive | NPR2 antag inactive | FLuc inh counter inactive | GloSensor cGMP inactive
Cc1nsc(NC(=O)NC23CC4CC(C2)CC(C(C)C)(C4)C3)n1	HEK293 tox 31.6µM, hNpr1 antagonist 12.6µM, NIH3T3 tox inconclusive | Npr1 antag conf 30.6µM | NPR2 antag 27.3µM | FLuc inh counter inactive | GloSensor cGMP inconclusive
COc1ccccc1CNc1ncnc2c1CN(C1CCCNCC1)C(=O)CN2C (stereo not given)	none (no result: FLuc inh, hNpr1 antagonist)
Cn1cc(CC(=O)N2CCCc3ncc(C(=O)N4CCC(c5ccccc5)CC4)cc32)c2ccccc21	HEK293 tox 40µM, hNpr1 antagonist 16µM, NIH3T3 tox inconclusive | Npr1 antag conf 22µM | NPR2 antag 22µM | FLuc inh counter inactive | GloSensor cGMP 19µM
CCC(O)c1cc2n(n1)CCN(C(=O)c1ccc(-c3ccccc3)n1C)C2 (stereo not given)	HEK293 tox 32µM, hNpr1 antagonist 16µM, NIH3T3 tox inconclusive | Npr1 antag conf 24µM | NPR2 antag 24µM | FLuc inh counter inactive | GloSensor cGMP 24µM
CCc1cc(=O)n(CC(=O)Nc2ccccc2OC)c(-c2ccccc2)n1	HEK293 tox inconclusive, NIH3T3 tox inconclusive
C=CCN(Cc1ccc(C#N)cc1)Cc1cccnc1	HEK293 tox inconclusive, NIH3T3 tox inconclusive
O=C(C1CCN(c2nc3ncccc3o2)CC1)N1CCN(Cc2ccccc2)CC1	HEK293 tox inconclusive (no result: FLuc inh, hNpr1 antagonist)
Cn1nc(C2CCN(S(=O)(=O)c3ccc4c(c3)CCCC4)CC2)n(C2CCCC2)c1=O	HEK293 tox inconclusive, hNpr1 antagonist 11.2µM, NIH3T3 tox inconclusive | Npr1 antag conf 19.3µM | NPR2 antag 19.3µM | FLuc inh counter inactive | GloSensor cGMP 13.7µM
COC(=O)NC1CCCN(c2ccc3nnc(C4CC4)n3n2)C1 (stereo not given)	none (no result: FLuc inh, hNpr1 antagonist)
CC(C)(C)c1noc(-c2nnn3c2COC(c2ccc(Cl)cc2)C3)n1 (stereo not given)	HEK293 tox inconclusive, hNpr1 antagonist inconclusive, NIH3T3 tox inconclusive | Npr1 antag conf 19µM | NPR2 antag inconclusive | FLuc inh counter inactive | GloSensor cGMP inactive
CNC(=O)c1ccc2nc(-c3cccc(C)n3)oc2c1	NIH3T3 tox inconclusive (no result: FLuc inh, hNpr1 antagonist)
CCOC(=O)C1=CN(CC(=O)Nc2ccc(C)cc2C)S(=O)(=O)N=C1C	none
CC1=NS(=O)(=O)N(C)C=C1C(=O)OCc1nc(-c2ccc(C(F)(F)F)cc2)no1	HEK293 tox 40µM, hNpr1 antagonist 10µM, NIH3T3 tox inconclusive | Npr1 antag conf 9.7µM | NPR2 antag 11µM | FLuc inh counter inactive | GloSensor cGMP 9.7µM
O=C(c1ccc(F)cc1)N1CCCC(C(=O)N2CCC(c3nc4ccncc4[nH]3)CC2)C1 (stereo not given)	none (no result: FLuc inh, hNpr1 antagonist)
CC(C)CCN1CCC(N2CCN(S(=O)(=O)c3ccc4c(c3)CCCC4)CC2)C1=O (stereo not given)	HEK293 tox inconclusive, hNpr1 antagonist inconclusive, NIH3T3 tox inconclusive | Npr1 antag conf inactive | NPR2 antag inactive | FLuc inh counter inactive | GloSensor cGMP inactive
COc1ccc(CNC[C@H]2Cn3c(-c4ccc(Cl)cc4)cnc3CO2)cc1	HEK293 tox 56µM, hNpr1 antagonist 25µM, NIH3T3 tox 32µM | Npr1 antag conf 31µM | NPR2 antag 35µM | FLuc inh counter inactive | GloSensor cGMP inconclusive
O=C(c1ccc(Cl)nc1)N1CCN(C(=O)c2nc3cccnc3n(Cc3ccccc3)c2=O)CC1	none (no result: FLuc inh, hNpr1 antagonist)

Screening data (PubChem BioAssay)
